Screens as filed in PubChem.
Shown are actives, neighbours in structure and some others; about 3.2% of the full set was active somewhere.
TcdB GH inh: inhibitors of Clostridioides difficile toxin B glycohydrolase | P18177 | TcdB glycohydrolase enzymatic assay, plate reader | inhibition, % at 9.99 µM | actives 0.24% (n = 350,000) | AID 652162; in the data active means inhibition above about 10%
GDH-TPI counter: counter-screen for M. tuberculosis FBA inhibitors: GDH-TPI coupled enzymes. GDH-TPI coupled enzyme counterscreen, NADH absorbance. inhibition, % at 4.8 µM. actives 1.2% (n = 360,000); in the data active means inhibition above about 30%;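 further: 0% = DMSO wells and 100% = wells lacking the enzyme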
Y pestis TopoI: blocks Yersinia pestis topoisomerase I activity; Y. pestis Topo-I cleavage product accumulation, plate reader; activity, % at 10 µM; actives 0.064% (n = 360,000); AID 504884; in the data active means activity above about 50%, passing the limit was not always enough
Mtb FBA inh: Mtb fructose-bisphosphate aldolase inhibition | purified M. tuberculosis FBA, fluorescence read-out | actives 2.3% (n = 360,000) | inhibition, % at 1 µM | P9WQA3; in the data active means inhibition above about 27%;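 further: 0% = vehicle and 100% = reference inhibitor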
PrPC TRFRET: reduces human prion protein on the cell surface. P04156. cell surface PrPC, TR-FRET read-out. inhibition, % at 13.8 µM. actives 0.43% (n = 370,000); in the data active means inhibition above about 24%; further: 0% = median of the test wells and 100% = reference compound wells
PrPC TRFRET cf: cell surface PrPC inhibition, TR-FRET confirmation | shares compounds with PrPC TRFRET | cell surface PrPC level | inhibition, % at 13.8 µM | actives 65% (n = 1,500) | AID 743200; in the data active means inhibition above about 25%
LD9 cytotox: counter-screen for PrPc inhibitors: cytotoxicity in LD9 cells. AID 743201. inhibition, % at 13.8 µM. actives 29% (n = 1,500). luminescence viability. shares compounds with PrPC TRFRET; in the data active means inhibition above about 9.5%
Active calls of the source: *; ! = repeats disagree.

For C/C=C/c1ccc([C@H]2[C@H](CO)N(C(=O)CN(C)C)C23CN(C(=O)C2CCOCC2)C3)cc1 the results were TcdB GH inh 2.
Screening Clc1ccc(-c2cn3cc(Cl)ccc3n2)cc1 returned TcdB GH inh -1, GDH-TPI counter -3, Y pestis TopoI 4, Mtb FBA inh 6 and PrPC TRFRET 6.
For O=C(NC[C@@H]1[C@H](c2ccccc2)[C@H](CO)N1CC1CCCC1)C1CC1 the results were TcdB GH inh 0.
Screening CN(C)CCCNC(=O)C[C@H]1C=C[C@@H](NC(=O)c2ccccc2F)[C@@H](CO)O1 returned TcdB GH inh 0.
O=S(=O)(/C(=C/c1ccc(C(F)(F)F)cc1)c1nc2ccccc2[nH]1)c1ccccc1 was read as GDH-TPI counter -2, Y pestis TopoI -1, Mtb FBA inh 2, PrPC TRFRET 38*, PrPC TRFRET cf 79* and LD9 cytotox 97*.
C=C1CC2(CC(c3ccccc3)OC(c3ccccc3)C2)OC1=O (configuration not stated) was read as TcdB GH inh -10, GDH-TPI counter 3, Y pestis TopoI 32, Mtb FBA inh -1, PrPC TRFRET 49*, PrPC TRFRET cf 9 and LD9 cytotox 70*.
For N#CC1(C#N)COC23CCCCC2C1(C#N)C(=N)O3 (configuration not stated) the results were GDH-TPI counter -2, Y pestis TopoI 3, Mtb FBA inh 26 and PrPC TRFRET -2.
`COc1ccc(-c2nc3nc(SC)nn3cc2C)cc1F` gave TcdB GH inh 1, GDH-TPI counter 1, Y pestis TopoI 6, Mtb FBA inh 16 and PrPC TRFRET -2.
Screening COc1ccc2c(c1)CCC1(C)CC(=O)C(Br)=C21 (configuration not stated) returned TcdB GH inh 4, GDH-TPI counter 42*, Y pestis TopoI 17, Mtb FBA inh active, PrPC TRFRET 42*, PrPC TRFRET cf 68* and LD9 cytotox -4.
CC1CCC(NC(=O)CNC(=O)Cc2cccc3ccccc23)CC1 (configuration not stated) was read as TcdB GH inh 1, GDH-TPI counter -4, Y pestis TopoI 22, Mtb FBA inh -1, PrPC TRFRET 31*, PrPC TRFRET cf 0 and LD9 cytotox -5.
Screening CCCCC(=O)N(C)c1c(CC)nc2c(OCCC3CCCCC3)cccn12 returned TcdB GH inh 1, GDH-TPI counter -1, Y pestis TopoI 5, Mtb FBA inh -1 and PrPC TRFRET 13.
For O=C(COc1ccc2ccccc2c1Br)Nc1cccnc1 the results were TcdB GH inh 2, GDH-TPI counter 5, Y pestis TopoI -12, Mtb FBA inh 6, PrPC TRFRET 48*, PrPC TRFRET cf 68* and LD9 cytotox -3.
Screening COC(=O)CNC(=O)c1cc(OC)cc(OC)c1 returned TcdB GH inh -1, GDH-TPI counter -1, Y pestis TopoI -1, Mtb FBA inh 2 and PrPC TRFRET 7.
For C[C@@H]1CN([C@@H](C)CO)C(=O)Cc2cc(NC(=O)Nc3ccccc3)ccc2O[C@H]1CN(C)C(=O)Nc1cccc2ccccc12 the results were TcdB GH inh 1.
`CCCNC(=O)c1nnsc1S(=O)c1ccc(Cl)cc1` (configuration not stated) gave TcdB GH inh -1, GDH-TPI counter 0, Y pestis TopoI 14, Mtb FBA inh 1, PrPC TRFRET 91*, PrPC TRFRET cf 15 and LD9 cytotox 95*.
Screening C[C@H]1CCC/C=C/[C@@H]2C[C@H](O)C[C@H]2[C@H](O)/C=C/C(=O)O1 returned TcdB GH inh 0, GDH-TPI counter 6, Y pestis TopoI 0, Mtb FBA inh 0, PrPC TRFRET 95*, PrPC TRFRET cf 95* and LD9 cytotox 4.
`Cc1cc(C)n2c(Nc3c(C)cccc3C)c(-c3ccccn3)nc2n1` gave TcdB GH inh 2 and PrPC TRFRET 1.
Cc1ccc(Cl)cc1NC(=O)c1ccc(Cn2cc(Cl)cn2)cc1 was read as TcdB GH inh 1, GDH-TPI counter 3, Y pestis TopoI 1, Mtb FBA inh 8, PrPC TRFRET 27*, PrPC TRFRET cf 24 and LD9 cytotox 3.
Screening O=C(CSc1nnc(COc2ccc(Cl)cc2)o1)N1CCCC1 returned TcdB GH inh 1, GDH-TPI counter 7, Y pestis TopoI -1, Mtb FBA inh 3 and PrPC TRFRET 0.
`O=C(COc1cccc2cccnc12)Nc1cccc(S(=O)(=O)N2CCCC2)c1` gave TcdB GH inh -5, GDH-TPI counter -5, Y pestis TopoI -5, Mtb FBA inh 5, PrPC TRFRET 31*, PrPC TRFRET cf 5 and LD9 cytotox 0.
For Oc1c(CN2CCCCC2)cc(Br)c2cccnc12 the results were GDH-TPI counter -7, Y pestis TopoI -18, Mtb FBA inh 1, PrPC TRFRET 32*, PrPC TRFRET cf 4 and LD9 cytotox 16*.
`Cc1nc2c(c(=O)n1CCC(C)C)c1nc3ccccc3nc1n2CC1CCCO1` (configuration not stated) gave TcdB GH inh 0, GDH-TPI counter 5, Y pestis TopoI 11, Mtb FBA inh 19 and PrPC TRFRET 5.
Screening COc1ccc(OCCNC(=O)c2ccc3nc(C)c(N(C)C(=O)CCc4ccccc4)n3c2)cc1 returned TcdB GH inh 4, GDH-TPI counter 1, Y pestis TopoI 14, Mtb FBA inh -3, PrPC TRFRET 59*, PrPC TRFRET cf -3 and LD9 cytotox 0.
For Cc1cccc(NNC(=O)C(=O)NNc2cccc(C)c2)c1 the results were TcdB GH inh 5, GDH-TPI counter 2, Y pestis TopoI 9, Mtb FBA inh -2, PrPC TRFRET 29*, PrPC TRFRET cf 21 and LD9 cytotox -3.
For Cc1cc2ccccc2n1CCNC(=O)COc1ccccc1 the results were TcdB GH inh 0, GDH-TPI counter 2, Y pestis TopoI 17, Mtb FBA inh 6, PrPC TRFRET 42*, PrPC TRFRET cf 37* and LD9 cytotox -1.
Screening Cc1ccc(Nc2nc(NCc3ccco3)c3ccccc3n2)cc1 returned TcdB GH inh 0, GDH-TPI counter -2, Y pestis TopoI 3, Mtb FBA inh 2, PrPC TRFRET 35*, PrPC TRFRET cf 43* and LD9 cytotox 24*.
CCc1ccc(NC(=S)/N=C(\N)Nc2nc(C)c3cc(CC)ccc3n2)cc1 was read as TcdB GH inh -2, GDH-TPI counter 4, Y pestis TopoI 16, Mtb FBA inh 2 and PrPC TRFRET 19.
CNC[C@@H]1Oc2ccc(NS(C)(=O)=O)cc2CC(=O)N([C@H](C)CO)C[C@H]1C was read as TcdB GH inh -2.
CCCCOC(=S)NC(=O)c1sc2ccccc2c1Cl was read as GDH-TPI counter 6, Y pestis TopoI 3, Mtb FBA inh 7, PrPC TRFRET 43*, PrPC TRFRET cf 18 and LD9 cytotox -8.
